Sampled rows, rich in hits. Any-hit rate of the full collection: about 11%.
CBFb RUNX1 block – CBF-beta/RUNX1 interaction disruption; Q01196+Q13951; AlphaScreen CBFb-His/RUNX1-biotin binding, biochemical; Potency, µM (highest dose often 59.8 µM), for inactives: top-dose activity, negative = inhibition, most hits filed as inhibitors; 230,000 tested, under 10 active; AID 1477; also: % of control where 0% means no effect
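His-tagged CBF-beta and biotinylated RUNX1 (30 nM each) were premixed 20 min at room temperature, exposed to compound for 15 min, then given nickel-chelate and streptavidin AlphaScreen beads (50 ng each). After 90 min, AlphaScreen signal was read.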
HPGD inh – blocks human HPGD enzyme activity | P15428 | 150,000 tested, 4.3% active | purified HPGD, NADH fluorescence kinetic, PGE2 substrate | Potency, µM, for the others: at the top dose activity change, negative = inhibition, most hits filed as inhibitors; active = well fitted inhibition curve with a large enough effect, not every such curve was filed as active; inconclusive = small, poorly fitted or top-dose-only effect, or another doubt; inactive = no such curve, though single readings can be large or run the other way; also: potency is read from the fitted curve at half-maximal effect; % is scaled to controls: 0 for no effect and ±100 for the full control effect
Target sequence (P15428 whole entry, looked up): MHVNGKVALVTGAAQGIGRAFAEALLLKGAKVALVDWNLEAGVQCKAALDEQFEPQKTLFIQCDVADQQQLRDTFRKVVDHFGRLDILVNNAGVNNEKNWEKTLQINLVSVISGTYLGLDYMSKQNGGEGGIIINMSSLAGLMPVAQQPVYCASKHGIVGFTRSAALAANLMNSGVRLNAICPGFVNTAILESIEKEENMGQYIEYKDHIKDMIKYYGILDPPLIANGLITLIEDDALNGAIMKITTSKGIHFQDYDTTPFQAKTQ
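20 nM HPGD preincubated 15 min at room temperature with compound in 50 mM Tris-HCl pH 8, 0.01% Tween 20. Started with 1 mM NAD+ and 30 uM prostaglandin E2; NADH fluorescence (360/450 nm) read 5 times over 30-s intervals, last minus first.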
ALDH1A1 block – inhibitors of human aldehyde dehydrogenase 1A1 | Purified ALDH1A1, NADH fluorescence, propionaldehyde substrate | AID 1030 | Potency, µM (highest dose often 75.3 µM), for inactives: top-dose activity, negative = inhibition, actives largely listed as inhibitors | 220,000 tested, 7.3% active; active = well fitted inhibition curve with a large enough effect, not every such curve was filed as active; inconclusive = small, poorly fitted or top-dose-only effect, or another doubt; inactive = no such curve, though single readings can be large or run the other way;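 also: potency is read from the fitted curve at half-maximal effect; plate controls were no enzyme wells and a reference inhibitor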
Target sequence (P00352 whole entry, looked up): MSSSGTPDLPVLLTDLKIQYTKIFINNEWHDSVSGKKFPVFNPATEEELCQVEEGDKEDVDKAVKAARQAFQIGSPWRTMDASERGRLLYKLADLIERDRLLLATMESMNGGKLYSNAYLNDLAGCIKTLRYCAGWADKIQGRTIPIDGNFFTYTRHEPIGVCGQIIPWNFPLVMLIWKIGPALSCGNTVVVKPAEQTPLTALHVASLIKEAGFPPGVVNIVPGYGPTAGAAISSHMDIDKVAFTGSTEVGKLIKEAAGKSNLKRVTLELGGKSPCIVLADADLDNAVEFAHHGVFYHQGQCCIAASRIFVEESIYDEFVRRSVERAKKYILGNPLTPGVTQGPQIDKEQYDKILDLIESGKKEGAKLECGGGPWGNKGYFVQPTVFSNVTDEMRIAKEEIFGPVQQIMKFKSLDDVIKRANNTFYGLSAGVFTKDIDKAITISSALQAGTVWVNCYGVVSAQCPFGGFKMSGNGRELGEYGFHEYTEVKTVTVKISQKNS
HTT cytoprotect – cytoprotection in Huntington HTT-Q103 PC12 cell model. AID 1471. Potency, µM (titrated, usually from 56.4 µM), for inactives: cytoprotection (ATP increase), hits mostly activators. PC12 HTT-Q103 induced, cytoprotection, ATP luminescence, 40 h. 230,000 tested, 0.14% active; also: potency is read from the fitted curve at half-maximal effect; % of control where 0% means no effect; nearly all actives have a fitted effect of over 45% in size
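Cells were plated at 1500 per well in phenol red-free DMEM with 5% equine and 5% calf serum. Tebufenozide (100 nM final) and compounds were added, then ATPlite reagent, and luminescence was read.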
PNC assembly inh – perinucleolar compartment assembly inhibition; PC3M PTB-GFP, PNC prevalence imaging, 16 h; hits give low values; activity change (PNC), negative = inhibition, % at 10 µM; 140,000 tested, 3.1% active; AID 2417;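 active = readout at or below -70, meaning at least 70% loss of cells showing the perinucleolar compartment, a nuclear body marking cancer cells; inconclusive = readout between -30 and a set limit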;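 also: plate controls were DMSO wells for no effect and camptothecin positive control wells for full effect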
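Compounds are pinned in duplicate onto adhered PC3M cells stably expressing GFP-tagged PTB and incubated 16 h at 37 C. Cells are then fixed, nuclei stained with Hoechst, and PNC-positive cells counted.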
HTT aggregate – reduces HttQ103-GFP aggregates in PC12 cells | PC12 HttQ103-GFP aggregates, Acumen cytometry, 40 h | Potency, µM (series often up to 46.1 µM), for inactives: at the top dose activity change, negative = inhibition, actives largely listed as inhibitors | 220,000 tested, 1.1% active; also: potency is read from the fitted curve at half-maximal effect; % is scaled to controls: 0 for no effect and ±100 for the full control effect; nearly all actives have a fitted effect of over 60% in size
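Read-out: GFP aggregate count by laser scanning cytometer (488 nm excitation, 500-530 nm emission, 1–25 µm objects >6 SD above background). Cells: PC12, inducible HTTex1-Q103-GFP, 100 nM tebufenozide; compounds titrated.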
* hit, by the source's call; ? = inconclusive; nt = not tested or not shown; [ ] = remark or other dose. Unless noted, calls follow the shape of the dose curve; as a rule, active = well fitted curve in the direction sought with a large enough effect; inconclusive = small, poorly fitted or top-dose-only effect, or another doubt; inactive = no such curve, though single readings can be large; an effect the other way counts as inactive or inconclusive.

SMILES	CBFb RUNX1 block	HPGD inh	ALDH1A1 block	HTT cytoprotect	PNC assembly inh	HTT aggregate
CN1CCN(c2nc(-c3ccoc3)nc3ccccc23)CC1	nt	nt	6%	-21%	nt	nt
O=C1C2C3C=CC(C4CC34)C2C(=O)N1Cc1ccccc1 (centres undefined)	1%	nt	?	3%[10 µM]	nt	25%[9.22 µM]
CCN(CC)CC(=O)Nc1ccc(C)cc1Br	9%	16µM*	13µM*	6%	12	6%
C/C=C/C(=O)C[C@H]1CC[C@@H](C)[C@@H](CCO)O1	18%	-2%	?	9%	nt	nt
CC(=O)c1cccc(NC(=O)Cc2ccc3c(c2)CCCC3)c1	2%	25µM*	13µM*	-13%	-9	-25%
COc1ccccc1-c1cc(NCc2cnc(C)cn2)ncn1	nt	nt	?	-4%	nt	nt
O=C(O)C[C@H](Cc1ccccc1)C(=O)O	nt	-8%	-2%[13.5 µM]	-2%[10 µM]	nt	nt
O=C(CN1CCCCC1)NNc1nc(-c2ccccc2)c2cc(Br)ccc2n1	1%	nt	11%	6%[10 µM]	nt	-5%[9.22 µM]
Cc1ccc(/C=C2/C(=O)ON=C2c2ccccc2)o1	-15%	nt	-12%	-15%[10 µM]	nt	-12%[9.22 µM]
O=S(=O)(c1ccccc1)C(/C=N\O)/C=C/c1ccccc1 (centres undefined)	11%	nt	11µM*	-66%	nt	7%
CC(C)(C)c1ccc(-c2csc(NNC3=NCCCCC3)n2)cc1	-4%	-13%	-15%	34%	31	-19%
CNC(=S)Nc1ccc(OCc2ccccc2)cc1	-3%	nt	32µM*	28%	nt	1%
N#Cc1cc(-c2cccc(Cl)c2)c[nH]c1=O	15%	-19%	-7%	-13%[10 µM]	-92*	1%
CC(=O)OCC1OC(Oc2cc(OC(C)=O)c3c(=O)cc(-c4ccc(OC(C)=O)c(OC(C)=O)c4)oc3c2)C(OC(C)=O)C(OC(C)=O)C1OC(C)=O (centres undefined)	-8%[21.7 µM]	-19%	-2%	13%[1.9 µM]	nt	nt
O=C(c1nc(-c2ccccc2)n(-c2ccccc2)n1)N1CCCCCC1	1%	-15%	8.9µM*	-5%	70	4%
COc1ccc(CCNC(=O)CSc2nnnn2-c2ccccc2OC)cc1OC	4%	-10%	0.28µM*	-15%	25	-7%
COc1ccc(SCC(CC(C)C)N2CCN(CCc3ccccc3)CCC2=O)cc1 (centres undefined)	8%	nt	nt	nt	nt	nt
c1ccc(-c2nc3cnccn3c2Nc2ccc3c(c2)OCCO3)cc1	-17%	-19%	0%	3%[10 µM]	53	7%
CCn1c(O)c(N=NC(=O)c2cccnc2)c2cc(Br)ccc21	3%	nt	?	-2%[10 µM]	nt	-14%[9.22 µM]
CN(C)CCNC(=O)/C(=C/c1ccc(-c2ccc(Cl)cc2Cl)o1)NC(=O)c1ccccc1	1%	-14%	?	nt	16	35µM*
C[C@H](NC(c1cccc2nc(O)c(O)nc12)P(=O)(O)O)c1ccc(Br)cc1 (some centres undefined)	25%	nt	nt	nt	nt	nt
C=C1CC[C@@H]2[C@](C)(CC[C@@H](O)[C@]2(C)CO)[C@@H]1C/C=C1/C(=O)OC[C@H]1O	nt	nt	nt	40µM*	nt	nt
CSc1sc(C)cc1/C=N/O	2%	16µM*	-5%	nt	39	13%
CCCCNC(=O)COC(=O)c1ccc(NS(=O)(=O)c2ccc3c(c2)OCCO3)cc1	1%	-19%	-10%	4%	19	7%[9.22 µM]
CC1CCCN(CCC(=O)c2ccc(Br)cc2)C1 (centres undefined)	10%	4µM*	0.13µM*	11%[10 µM]	-4	7%
SMILES	CBFb RUNX1 block	HPGD inh	ALDH1A1 block	HTT cytoprotect	PNC assembly inh	HTT aggregate
CCN(CC)c1ccc(/C=N/n2nnnc2N)c(O)c1	4%	?	?	-28%	-120*	5.6µM*
CCN(C(=O)CSc1nc2nc(C)cc(C)n2n1)c1ccccc1	6%	14µM*	?	-12%[10 µM]	19	9%
Cc1noc(C)c1COC(=O)CCCc1c[nH]c2ccccc12	2%	?	14µM*	1%[10 µM]	6	-6%
CCOC(=O)C(=CNc1ccc2c(c1)c1ccccc1n2CC)C(=O)OCC	?	nt	nt	19%[10 µM]	nt	17%[9.22 µM]
CCCc1nc(SCC(=O)c2ccc(OC)cc2)c2ccccc2n1	15%	nt	10µM*	?	nt	-14%
CC(C)(Oc1ccc(Cl)cc1)C(=O)N/N=C/c1cn[nH]c1-c1ccccc1	1%	-28%	8.9µM*	-6%	-19	-9%
CCNC(=O)CCCOc1ccc(Cl)cc1Cl	7%	14µM*	1%	0%	-1	21%[9.22 µM]
Cn1cccc1C(=O)N1CCC2(CC1)CCN(c1ccncc1)CC2	nt	-1%	7%	?	nt	nt
C[C@@]1(C(NC(=O)c2ccccc2)c2ccc(-c3ccccc3)cc2)C[C@H]1C1CCCCC1 (some centres undefined)	6%	-3%	6%	?	nt	nt
CC(C)CCCCCCNC(=S)Nc1ccc(S(=O)(=O)N2CCOCC2)cc1	2%	-17%	?	-6%[10 µM]	?	?
Cc1cc(C2C(=O)CC(=O)CC2c2ccccc2)on1 (centres undefined)	-17%	-20%	10µM*	-5%[10 µM]	-17	9%
Cc1ccc(-c2nnc(N)s2)cc1	-2%	-30%	?	nt	35	16%
COc1ccc(C(=O)NCc2nnc(SCC(=O)N3CCc4ccccc43)n2Cc2ccccc2)cc1	8%	-17%	?	nt	-100*	18%
COC(=O)N1CCc2cc(OC)c(OC)cc2C1Cc1ccc(OC)cc1 (centres undefined)	0%[13.1 µM]	nt	3%[13.5 µM]	-9%[10 µM]	nt	nt
CCOC(=O)Cc1cc(=O)c2cc(C)ccc2[nH]1	9%	nt	nt	20%[10 µM]	nt	-10%[9.22 µM]
CCSc1nc(O)cc(=O)[nH]1	6%	nt	nt	17%[10 µM]	nt	5%[9.22 µM]
COC(=O)c1cccc(NC(=O)NC23CC4CC(CC(C4)C2)C3)c1	0%	?	32µM*	-31%	?	7%[9.22 µM]
CCOC(=O)COc1cccc2c(=O)n(CC(=O)N3CCc4ccccc43)ccc12	7%	-12%	-5%	-6%	-111*	-24%
COc1ccc(CCNC(=O)CSc2nnnn2C)cc1OC	3%	nt	6%	8%[10 µM]	nt	-3%[9.22 µM]
COc1cccc(NC(=O)Cn2c(CCC(=O)O)ccc2-c2ccc(Cl)cc2)c1	-9%	nt	25µM*	-3%[10 µM]	nt	-10%[9.22 µM]
COc1ccc(NC(=O)/C(C#N)=C\c2cc(C)n(-c3ccc4c(c3)OCO4)c2C)cc1	-13%	-16%	-3%	nt	-124*	?

Assay outcomes as filed in PubChem.
